Source: PubChem BioAssay (NCATS)
Results filed as inconclusive are left out. Calls of active or inactive are those of the source. Calls come from the whole dose curve; as a rule, active = well fitted inhibition curve with a large enough effect; inconclusive = small, poorly fitted or top-dose-only effect; inactive = flat fitted curve, though single readings scatter.

Experiments:
Assay in all cases: qHTS profiling for inhibitors of Plasmodium falciparum proliferation (AID 504749); note: nearly all actives have a fitted effect of over 60% in size
Settings in all cases: P. falciparum in erythrocytes, SYBR Green DNA, 72 h; series mostly up to 28.7 µM
CP305 = tested on: CP305
Outline: (§1)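 Quantitative HTS: compounds pinned into medium, infected erythrocytes added (0.3% parasitemia, 2.5% hematocrit), 72 h culture at 37 C under 5% CO2. Saponin/Triton lysis with SYBR Green I, overnight RT, then fluorescence read.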

CP315 = tested on: CP315
Outline: as §1

CP325 = tested on: CP325
Outline: as §1

CP329 = tested on: CP329
Outline: as §1

CP335 = tested on: CP335
Outline: as §1

DFO2036 = tested on: DFO2036
Outline: as §1

DIV14 = tested on: DIV14
Outline: as §1

DIV17 = tested on: DIV17
Outline: as §1

DIV30 = tested on: DIV30
Outline: as §1

Dd2 = tested on: Dd2
Outline: as §1

Measured: Potency

CS(=O)(=O)OCC(O)C(O)COS(C)(=O)=O (stereo not given)
inactive: CP305 | CP315 | CP325 | CP329 | CP335 | DFO2036 | DIV14 | DIV17 | DIV30 | Dd2

O=P(O)(O)O
inactive: CP305 | CP315 | CP325 | CP329 | CP335 | DFO2036 | DIV14 | DIV17 | DIV30 | Dd2

CC(=O)NCCCS(=O)(=O)O
inactive: CP305 | CP315 | CP325 | CP329 | CP335 | DFO2036 | DIV14 | DIV17 | DIV30 | Dd2

Cc1ccc(S(=O)(=O)NCl)cc1
inactive: CP305 | CP315 | CP325 | CP329 | CP335 | DFO2036 | DIV14 | DIV17 | DIV30 | Dd2

NC(=O)Oc1ccc(Cc2ccccc2)cc1
inactive: CP305 | CP315 | CP325 | CP329 | CP335 | DFO2036 | DIV14 | DIV17 | DIV30 | Dd2

CCN(CC)CCOc1ccc2nc(N(C)C)sc2c1
inactive: CP305 | CP315 | CP325 | CP329 | CP335 | DFO2036 | DIV14 | DIV17 | DIV30 | Dd2

CC1CC(O)CC(C)(C)C1 (stereo not given)
inactive: CP305 | CP315 | CP325 | CP329 | CP335 | DFO2036 | DIV14 | DIV17 | DIV30 | Dd2

OB(O)O
inactive: CP305 | CP315 | CP325 | CP329 | CP335 | DFO2036 | DIV14 | DIV17 | DIV30 | Dd2

Nc1ncnc2c1ncn2CCOCP(=O)(O)O
inactive: CP305 | CP315 | CP325 | CP329 | CP335 | DFO2036 | DIV14 | DIV17 | DIV30 | Dd2

CCCCC(CC)COS(=O)(=O)O (stereo not given)
inactive: CP305 | CP315 | CP325 | CP329 | CP335 | DFO2036 | DIV14 | DIV17 | DIV30 | Dd2

CCN(CC)C(=S)S
inactive: CP305 | CP315 | CP325 | CP329 | CP335 | DFO2036 | DIV14 | DIV17 | DIV30 | Dd2

CO[C@H]1C[C@@H]2CC[C@@H](C)[C@@](O)(O2)C(=O)C(=O)N2CCCC[C@H]2C(=O)O[C@H]([C@H](C)C[C@@H]2CC[C@@H](OC(=O)C(C)(CO)CO)[C@H](OC)C2)CC(=O)[C@H](C)/C=C(\C)[C@@H](O)[C@@H](OC)C(=O)[C@H](C)C[C@H](C)/C=C/C=C/C=C/1C
inactive: CP305 | CP315 | CP325 | CP329 | CP335 | DFO2036 | DIV14 | DIV17 | DIV30 | Dd2

COc1ccc(C(=O)c2ccc(C)cc2)c(O)c1
inactive: CP305 | CP315 | CP325 | CP329 | CP335 | DFO2036 | DIV14 | DIV17 | DIV30 | Dd2

S=C=Nc1ccc(N=C=S)cc1
inactive: CP305 | CP315 | CP325 | CP329 | CP335 | DFO2036 | DIV14 | DIV17 | DIV30 | Dd2

Nc1ncnc2c1ncn2[C@H]1CC[C@@H](CO)O1
inactive: CP305 | CP315 | CP325 | CP329 | CP335 | DFO2036 | DIV14 | DIV17 | DIV30 | Dd2

C[C@@](Cc1ccc(O)c(O)c1)(NN)C(=O)O
inactive: CP305 | CP315 | CP325 | CP329 | CP335 | DFO2036 | DIV14 | DIV17 | DIV30 | Dd2

COc1ccc(/C=C/C(=O)OCCC(C)C)cc1
inactive: CP305 | CP315 | CP325 | CP329 | CP335 | DFO2036 | DIV14 | DIV17 | DIV30 | Dd2

CCC(C(=O)NC(N)=O)c1ccccc1 (stereo not given)
inactive: CP305 | CP315 | CP325 | CP329 | CP335 | DFO2036 | DIV14 | DIV17 | DIV30 | Dd2

O=P(O)(O)CP(=O)(O)O
inactive: CP305 | CP315 | CP325 | CP329 | CP335 | DFO2036 | DIV14 | DIV17 | DIV30 | Dd2

O=P(O)(O)OC[C@H](O)CO
inactive: CP305 | CP315 | CP325 | CP329 | CP335 | DFO2036 | DIV14 | DIV17 | DIV30 | Dd2

COC(=O)c1ccccc1O
inactive: CP305 | CP315 | CP325 | CP329 | CP335 | DFO2036 | DIV14 | DIV17 | DIV30 | Dd2

O=C(O)COc1ccccc1/C=N/NC(=O)c1ccncc1
inactive: CP305 | CP315 | CP325 | CP329 | CP335 | DFO2036 | DIV14 | DIV17 | DIV30 | Dd2

CC(C)CCC[C@@H](C)[C@H]1CC[C@H]2[C@@H]3CC[C@@H]4C[C@H](O)CC[C@]4(C)[C@H]3CC[C@]12C
inactive: CP305 | CP315 | CP325 | CP329 | CP335 | DFO2036 | DIV14 | DIV17 | DIV30 | Dd2

CN(CCO)CC(O)Cn1cnc2c1c(=O)n(C)c(=O)n2C (stereo not given) (tested in a mixture with another compound)
inactive: CP305 | CP315 | CP325 | CP329 | CP335 | DFO2036 | DIV14 | DIV17 | DIV30 | Dd2

CC(CNC(=O)c1cccnc1)NC(=O)c1cccnc1 (stereo not given)
inactive: CP305 | CP315 | CP325 | CP329 | CP335 | DFO2036 | DIV14 | DIV17 | DIV30 | Dd2

NC(=S)NS(=O)(=O)c1ccc(N)cc1
inactive: CP305 | CP315 | CP325 | CP329 | CP335 | DFO2036 | DIV14 | DIV17 | DIV30 | Dd2

CCCCCCCCCCCCCCCCCC(=O)OCC(C)O (stereo not given)
inactive: CP305 | CP315 | CP325 | CP329 | CP335 | DFO2036 | DIV14 | DIV17 | DIV30 | Dd2

O=C(O)CCCC/C=C(\c1ccccc1)c1cccnc1
inactive: CP305 | CP315 | CP325 | CP329 | CP335 | DFO2036 | DIV14 | DIV17 | DIV30 | Dd2
